Active and inactive are the calls of the source.

Sequence of Dihydroorotate dehydrogenase (quinone), mitochondrial (Plasmodium falciparum (isolate 3D7)) (Q08210 whole entry, looked up): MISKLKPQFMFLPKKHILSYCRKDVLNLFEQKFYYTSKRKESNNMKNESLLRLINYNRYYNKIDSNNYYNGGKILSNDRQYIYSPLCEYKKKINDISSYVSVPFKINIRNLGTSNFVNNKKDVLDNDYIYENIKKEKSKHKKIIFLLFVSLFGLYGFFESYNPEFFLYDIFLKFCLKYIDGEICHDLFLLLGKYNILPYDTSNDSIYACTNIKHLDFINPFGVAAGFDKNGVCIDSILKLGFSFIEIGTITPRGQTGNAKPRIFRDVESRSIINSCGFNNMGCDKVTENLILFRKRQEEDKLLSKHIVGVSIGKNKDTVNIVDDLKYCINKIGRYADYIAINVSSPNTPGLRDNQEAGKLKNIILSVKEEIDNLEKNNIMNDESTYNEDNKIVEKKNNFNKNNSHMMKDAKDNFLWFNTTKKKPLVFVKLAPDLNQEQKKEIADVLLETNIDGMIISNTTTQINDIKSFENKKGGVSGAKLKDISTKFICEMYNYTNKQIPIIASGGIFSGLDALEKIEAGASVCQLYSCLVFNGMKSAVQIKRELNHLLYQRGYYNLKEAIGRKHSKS

The experiment concerns the target Dihydroorotate dehydrogenase (quinone), mitochondrial (Plasmodium falciparum (isolate 3D7)) (UniProt Q08210). The experiment in a line: inhibition of P. falciparum DHODH – biochemical, C-terminal His tag, absorbance 600 nm, primary screen (AID 1175).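 Note: recombinant parasite enzyme with a five histidine tag at its C terminus; test concentration not given here.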 Particulars: PfDHODH enzyme, DCIP absorbance 600 nm; higher = more signal, called active from +8 up or from −8 down.
Consider `COCCOC(=O)N1C(=O)[C@@]2(c3cc(C#Cc4ccc(OC)cc4)ccc31)[C@H](C(=O)N1CCCCCCC1)[C@H]1C(=O)O[C@H](c3ccccc3)[C@H](c3ccccc3)N1[C@@H]2c1ccc(O)cc1`, for which the composite z-score was -0.458 (inactive).
For `CN(C)C(=O)[C@]1(CCC(=O)OC(C)(C)C)N=C(c2ccc(OCCCO)cc2)O[C@@H]1c1ccccc1` the value was -0.19 (inactive); for `COC(=O)c1c(CC[C@@H](CO)NC(=O)N[C@H](Cn2cc(-c3ccccc3C)nn2)C(C)C)oc(C(C)=O)c1C(=O)OC`, -3.09 (inactive).
As to `Cc1ccc(S[C@]2(C(=O)O)CC(=O)N(Cc3ccccc3Cl)[C@@H]2c2ccc(CO)cc2)cc1`, the composite z-score is 0.0962 (inactive).
For `COCCOC(=O)N1C(=O)[C@@]2(c3ccccc31)[C@H](C(=O)N1CCN(c3ncccn3)CC1)[C@H]1C(=O)O[C@H](c3ccccc3)[C@H](c3ccccc3)N1[C@@H]2c1ccc(OCCO)cc1`, the composite z-score was -1.04 (inactive).
For `COCCOC(=O)N1C(=O)[C@@]2(c3cc(C#Cc4ccc(OC)cc4)ccc31)[C@H](C(=O)N1CCN(c3ncccn3)CC1)[C@H]1C(=O)O[C@H](c3ccccc3)[C@H](c3ccccc3)N1[C@@H]2c1ccccc1OCCO` the value was 0.27 (inactive); for `NCCCCCNC(=O)[C@@H]1C[C@@H]2C(=O)N[C@@H](CCCCN)C(=O)N2[C@@H]1c1cccc(OCCO)c1`, -0.308 (inactive); for `COc1ccc([Si](C)(C)[C@H]2[C@H](CCn3cc([C@H](O)c4ccccc4)nn3)O[C@@]3(C(=O)N(Cc4ccc(N5CCC5=O)cc4)c4ccccc43)[C@@H]2C)cc1`, 0.65 (inactive).
For `O=C1C[C@@](C(=O)NCC(F)(F)F)(c2ccc([N+](=O)[O-])cc2)[C@@H](c2ccc(CO)cc2)N1C1CCCCC1` the value was -0.356 (inactive).
As to `C#CCNC(=O)[C@H](Cc1ccccc1)NC(=O)[C@@H](N=[N+]=[N-])C(C)C`, the composite z-score is -0.635 (inactive).
For `C[C@H]1C2=C3C(CC[C@H]4C(OCc5ccc(F)cc5C(F)(F)F)OC[C@](C)([C@@H]34)N(C(=O)OC(C)(C)C)C2)C2COC(=O)OCC21` (stereo partly specified) the value was -0.047 (inactive).
As to `CC(C)(C)OC(=O)CC[C@]1(C(=O)N2CCOCC2)N=C(c2ccc(OCCCO)cc2)O[C@H]1c1ccccc1`, the composite z-score was -0.127 (inactive).
For `COc1ccc([Si](C)(C)[C@H]2[C@H](CCn3cc([C@H](O)c4ccccc4)nn3)O[C@@]3(C(=O)N(Cc4cccc(N5C(=O)c6cccc7cccc5c67)c4)c4ccccc43)[C@@H]2C)cc1` the value was 0.0064 (inactive); for `C=C(C(=O)CC[C@H](OC(=O)c1cccnc1)c1ccc(CO)o1)C(C)C`, -3.18 (inactive); for `C=CC1c2cc(O)c(OC)cc2CCN1Cc1sc2ccccc2c1Cl` (stereo unspecified), -1.04 (inactive).
Take `CC(C)(C)OC(=O)CC[C@@]1(C(=O)O)N=C(c2ccc(OCCCO)cc2)O[C@@H]1c1ccccc1CN=[N+]=[N-]`: the composite z-score was 0.221 (inactive).
As for `CC=CC(O)C1C=CC2C(=O)N(C)C(=O)C2N1N1CCCCC1` (stereo unspecified), the figure is -0.811 (inactive); as for `CO[C@H]1O[C@H](CO)[C@@H](OC(=O)Nc2ccccc2-c2ccccc2)[C@H](OC(=O)Nc2ccc3c(c2)OCO3)[C@@H]1OC(=O)Nc1ccc2c(c1)OCO2`, -0.289 (inactive); as for `O=C1NCC(=O)N2[C@@H]1C[C@@H](C(=O)O)[C@H]2c1ccc(O)cc1`, -0.273 (inactive).
For `C[C@@H](OCc1ccccc1)C1NC(=O)[C@@]23C(=O)N[C@@H](Cc4ccccc4)C2[C@H](C)[C@@]2(C)O[C@H]2C3/C=C/C/C=C\CNC(=O)CNC1=O` (stereo partly specified) the value was -0.402 (inactive); for `CCOC(=O)[C@H]1C/C=C/C[C@H](C(=O)OCC)C(=O)O[C@H]2[C@@H](OC)O[C@H](CO)[C@@H](OC(=O)CCc3ccccc3)[C@@H]2OC1=O`, -0.915 (inactive).
For `C=C(CCCC)/C(=C/C[C@@H](OC(C)=O)c1ccc(CO)o1)c1cc(C(=O)OC)ccc1OC`, the composite z-score was -2.63 (inactive).
As for `C=CCOC(=O)[C@@H]1[C@H]2C(=O)O[C@H](c3ccccc3)[C@H](c3ccccc3)N2[C@H](c2ccc(OCCOC(=O)[C@H]3C[C@H]4C(=O)N[C@@H](CCCC[N+](C)(C)C)C(=O)N4[C@H]3c3ccc(O)cc3)cc2)[C@@]12C(=O)Nc1ccc(I)cc12`, the figure is -0.353 (inactive).
As for `COC1(C)CN(Cc2ccccc2Br)[C@H](/C=C/c2ccccc2)[C@H](Cc2ccccc2)O1` (stereo partly specified), the figure is -0.167 (inactive).
Take `C=CCN1C(=O)[C@]2(CC=C)N=C(c3ccc(OCCCO)cc3)O[C@@H]2c2ccccc21`: the composite z-score was 0.0306 (inactive).
Consider `CCCC=C(CCC)[C@@H](NP(=O)(c1ccccc1)c1ccccc1)c1ccc(C(F)(F)F)cc1`, for which the composite z-score was 0.0197 (inactive).
For `CC(C)N1C(=O)[C@@]2(c3ccc([N+](=O)[O-])cc3)CC(=O)N(C3CCCCC3)[C@@H]2c2ccc(CO)cc21` the value was -13.8 (active).
For the compound `CON(C)C(=O)C=C1C[C@@H](c2cccc(Cl)c2)O[C@@H](c2cccc(Cl)c2)O1`, the composite z-score is -0.558 (inactive).
`[N-]=[N+]=NCc1ccccc1C[C@@]1(C(N)=O)N=C(c2ccc(OCCCO)cc2)O[C@@H]1c1ccccc1CN=[N+]=[N-]`: the composite z-score was -11.6 (active).
For `O=C(O)[C@H]1C[C@H]2C(=O)N3CCC[C@H]3C(=O)N2[C@H]1c1cccc(OCCO)c1` the value was -0.117 (inactive); for `C=C(CCCC)C(=O)CC[C@@H](OC(=O)c1ccccc1-c1ccccc1C(=O)O)c1cccc(OCCO)c1`, -0.556 (inactive); for `[N-]=[N+]=NCc1ccccc1C[C@]1(C(=O)NCC(O)CO)N=C(c2ccc(OCCCO)cc2)O[C@H]1c1ccccc1CN=[N+]=[N-]` (stereo partly specified), -0.212 (inactive).
As for `C=CCNC(=O)[C@@H]1[C@H]2C(=O)O[C@H](c3ccccc3)[C@H](c3ccccc3)N2[C@H](c2ccc(OCCO)cc2)[C@@]12C(=O)N(C(=O)OCCOC)c1ccc(C#CC3=CCCCC3)cc12`, the figure is -1.47 (inactive); as for `O=C1OCCC=C[C@H]2OC34C=CCN(c5ccc(Cl)cc5)C(=O)[C@H]3N(CCCCCO)C(=O)[C@@H]4C12` (stereo partly specified), -0.417 (inactive); as for `COc1c(C)cc(-c2cc3c(c(-c4ccccc4)n2)[Si](C(C)C)(C(C)C)OC3)cc1C`, -0.149 (inactive).
As for `CCCCN1CC=CC23O[C@@H]4/C=C\CCC(C)OC(=O)C4[C@H]2C(=O)N(CCCCCCO)[C@@H]3C1=O` (stereo partly specified), the figure is -0.524 (inactive).

The values are drawn from PubChem BioAssay.
